Data published in PubChem BioAssay AID504411 (The Scripps Research Institute Molecular Screening Center, 2011).
Screen size: about 340,000 compounds; about 200 (0.059%) were called active. Cut-off read from the data, not from the text of the source: active = inhibition above about 34%; inactive = the rest. For the sample, actives were picked, then their nearest neighbours and some compounds at random.

Molecular target: Diacylglycerol lipase-beta (Homo sapiens) (UniProt Q8NCG7)
Assay: inhibition of human DAGLB hydrolase activity – biochemical, fluorescence, HTS, primary screen (AID 504411);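 note: 0% = enzyme with vehicle and 100% = wells lacking enzyme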
Conditions: HEK293T DAGLB membrane lysate, EnzChek fluorogenic substrate; at 5.17 µM; hits give high values

Sequence of Diacylglycerol lipase-beta (Homo sapiens) (Q8NCG7 whole entry, looked up): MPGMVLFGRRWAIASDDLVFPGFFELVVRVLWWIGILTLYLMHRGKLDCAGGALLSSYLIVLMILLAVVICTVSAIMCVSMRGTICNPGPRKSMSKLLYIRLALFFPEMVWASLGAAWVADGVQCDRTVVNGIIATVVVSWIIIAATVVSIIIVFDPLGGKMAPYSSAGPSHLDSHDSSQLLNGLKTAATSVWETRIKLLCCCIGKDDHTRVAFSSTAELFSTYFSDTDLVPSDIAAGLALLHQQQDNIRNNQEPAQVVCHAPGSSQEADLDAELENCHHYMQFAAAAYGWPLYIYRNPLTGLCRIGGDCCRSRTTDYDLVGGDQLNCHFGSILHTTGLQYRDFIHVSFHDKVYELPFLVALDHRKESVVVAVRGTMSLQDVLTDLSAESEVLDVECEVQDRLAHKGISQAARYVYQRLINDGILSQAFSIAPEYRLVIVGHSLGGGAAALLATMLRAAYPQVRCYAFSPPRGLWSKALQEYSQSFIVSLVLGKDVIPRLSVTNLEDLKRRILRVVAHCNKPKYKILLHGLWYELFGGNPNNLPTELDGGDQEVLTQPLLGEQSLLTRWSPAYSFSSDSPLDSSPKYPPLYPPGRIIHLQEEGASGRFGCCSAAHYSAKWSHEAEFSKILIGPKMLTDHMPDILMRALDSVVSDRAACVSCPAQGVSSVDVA

inhibition, inactive:
CC(CC(=O)N1CCN(c2ccccc2)CC1)S(=O)(=O)c1ccc2c(c1)NC(=O)CS2 (stereo not drawn) 1.53%, C=CCn1nc(-c2ccccc2)c2c(C)onc2c1=O -0.48%, COc1ccc(-c2cc(C(F)(F)F)nc(S(C)(=O)=O)n2)cc1OC -5.4%, CCN(CC(=O)NCCCN1CCOCC1)S(=O)(=O)c1cc(Cl)ccc1Cl 3.54%, COc1ccc(C(=O)NCc2ccc(C)cc2)cc1S(=O)(=O)N1CCCC1 -0.31%, Cc1c(CCO)c(=O)[nH]n1C(=O)c1c(F)cccc1F -0.98%, CC(=O)c1c(C)[nH]c(C(=O)CN2C(=O)NC(C)(C)C2=O)c1C 2.12%, O=C(Nc1nnc(CCN2CCCCC2)s1)c1cccc(Cl)c1 0.09%, Cc1ccc2cccc(O)c2[n+]1[O-] 1.39%, CC(=O)Nc1ccc(N2C(=O)C3C4CC(=O)C(c5ccccc54)C3C2=O)cc1 (stereo not drawn) 2.73%, COC(=O)CN1C(C)=Nc2ccc(Br)cc2C1c1ccccc1 (stereo not drawn) 0.08%, CC1CCN(S(=O)(=O)c2ccc3ncn(CC(=O)N(C)C4CCCCC4)c(=O)c3c2)CC1 -3.62%, Cc1ccnc(NC(=O)CCC(=O)N(CC(=O)NCCc2ccccc2)Cc2cccs2)c1 -0.29%, CC(=O)c1ccc(S(=O)(=O)N2CCC(Oc3ccc(-n4cnnn4)cc3)CC2)cc1 -1.2%, C[C@H](CO)N1C[C@H](C)[C@@H](CN(C)C(=O)NC2CCCCC2)Oc2ccc(NC(=O)c3ccncc3)cc2C1=O -0.14%, Cc1nn(C)c(C)c1CN(C(=O)CCc1nnc(Cc2c[nH]c3ccccc23)o1)C(C)C 1.36%, O=C(O)c1ccc(/C=N/NC(=S)NCc2ccccc2)cc1 3.11%, CCCCOc1ccc(NC(=O)[C@@H]2CCCN2C(=O)C2CCN(S(=O)(=O)c3ccc(C)cc3)CC2)cc1 -4.14%, Cc1nc2ccc(S(=O)(=O)N(C)CC(=O)NC(C)c3ccccc3)cc2s1 (stereo not drawn) 1.36%, O=c1[nH]c(=O)n(Cc2ccco2)c2c1C(C(F)(F)F)(C(F)(F)F)N=C(c1ccco1)N2 -0.13%, O=C(Nc1cccc(Cl)c1)C1CCCN(c2cnccn2)C1 (stereo not drawn) -0.35%, O=c1oc2ccc(C#CC3(O)CCCCC3)cc2cc1-n1cc(-c2ccsc2)nn1 0.49%, CC(C)c1ccc2c(c1)c(SC(C)(C)C)c(CC(C)(C)C(=O)O)n2Cc1ccc(Cl)cc1 1.23%, Cc1ccc(OC(=O)c2c(C)nn(-c3ccccc3)c2C)cc1 -9.87%, CCc1cccc(C)c1NS(=O)(=O)c1c(C)nc2sccn2c1=O -0.01%, CCOC(=O)C1CSC(CC(=O)Nc2ccc(OCC)cc2)C(=O)N1 (stereo not drawn) 0.21%, Cc1ccccc1OCCC(=O)Nc1c(C)n(C)n(-c2ccccc2)c1=O -2.86%, CCCCCCn1c(=O)n2n(c1=O)C[C@]1(OC(=O)NCc3ccc(OC)c(OC)c3)CN(S(=O)(=O)c3ccc(C)cc3)C[C@]1(O)C2 1.56%
